Structures can show the parent of a compound that is named as a salt.

In the assay the test system is Danio rerio larvae (5 dpf). Description: startle (activity period 16 minus period 15, 20-s interval sound) minus DMSO control (percentage points); higher = stronger startle response than DMSO larvae. The following applies: 10 µM; exposure time: 3 h pre-incubation + 3 h imaging. Here is the method:
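Wild-type 5 dpf zebrafish larvae (n=48 per drug, 96-well plates, 28.5 °C) were exposed to Tocris FDA-approved library compounds at 10 µM (0.1% DMSO) for 3 h before and 3 h during imaging. Images were taken every 6 s during visual and acoustic stimuli, and larvae were tracked with Z-LaP Tracker. Each measure is the treated-group mean minus the DMSO control mean (n=844), in percentage points. This mapping covers compounds with 5-character plate codes.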
For the compound `CC(=O)Nc1ccc(O)cc1` [Acetaminophen], the startle was determined as 0.242.
Under `COc1ccccc1OCC(O)CN1CCN(CC(=O)Nc2c(C)cccc2C)CC1` (configuration not stated) [Ranolazine dihydrochloride] stands 2.16; under `OCCN1C[C@H](O)[C@@H](O)[C@H](O)[C@H]1CO` [Miglitol], -0.148; under `COc1ccccc1Oc1c(NS(=O)(=O)c2ccc(C(C)(C)C)cc2)nc(-c2ncccn2)nc1OCCO` [Bosentan], 7.41.
The same measure for `O=C(O)C[C@H](O)C[C@H](O)/C=C/c1c(C2CC2)nc2ccccc2c1-c1ccc(F)cc1` [Pitavastatin calcium]: 2.76; for `O=C1CCc2ccc(OCCCCN3CCN(c4cccc(Cl)c4Cl)CC3)cc2N1` [Aripiprazole]: -3.31.
Regarding `NS(=O)(=O)c1cc2c(cc1Cl)NC(C1CC3C=CC1C3)NS2(=O)=O` (configuration not stated) [Cyclothiazide], the startle is 1.22.
The same measure for `Clc1ccc2nsnc2c1NC1=NCCN1` [Tizanidine hydrochloride]: -2.98; for `CN(C)CCc1c[nH]c2ccc(C[C@H]3COC(=O)N3)cc12` [Zolmitriptan]: 2.75.
For the compound `CC(C)OC(=O)C(C)(C)Oc1ccc(C(=O)c2ccc(Cl)cc2)cc1` [Fenofibrate], the startle was -5.75.
The same measure for `CNS(=O)(=O)Cc1ccc2[nH]cc(CCN(C)C)c2c1` [Sumatriptan succinate]: 2.1; for `CC[C@H]1OC(=O)[C@H](C)[C@@H](O[C@H]2C[C@@](C)(OC)[C@@H](O)[C@H](C)O2)[C@H](C)[C@@H](O[C@@H]2O[C@H](C)C[C@H](N(C)C)[C@H]2O)[C@](C)(O)C[C@@H](C)CN(C)[C@H](C)[C@@H](O)[C@]1(C)O` [Azithromycin]: 2.55.
Take `CN[C@H]1CC[C@@H](c2ccc(Cl)c(Cl)c2)c2ccccc21` [Sertraline hydrochloride]: the startle was determined as 2.62.
On to `OC(c1cc(C(F)(F)F)nc2c(C(F)(F)F)cccc12)C1CCCCN1` (configuration not stated) [Mefloquine hydrochloride], for which the startle is -13.1.
The same measure for `COc1cc([C@@H]2c3cc4c(cc3[C@@H](O[C@@H]3O[C@@H]5CO[C@@H](C)O[C@H]5[C@H](O)[C@H]3O)[C@H]3COC(=O)[C@H]23)OCO4)cc(OC)c1O` [Etoposide]: -0.943; for `CC(C)COCC(CN(Cc1ccccc1)c1ccccc1)N1CCCC1` (configuration not stated) [Bepridil hydrochloride]: -3.27.
As for `CC(C)(C(=O)O)c1ccc(C(O)CCCN2CCC(C(O)(c3ccccc3)c3ccccc3)CC2)cc1` (configuration not stated) [Fexofenadine hydrochloride], the startle is 3.14.
Under `CCCCCCCN(CC)CCCC(O)c1ccc(NS(C)(=O)=O)cc1` (configuration not stated) [Ibutilide hemifumarate] stands -4.59; under `CNC(=O)c1cc(Oc2ccc(NC(=O)Nc3ccc(Cl)c(C(F)(F)F)c3)cc2)ccn1` [Sorafenib], -3.34; under `COc1cc2nccc(Oc3ccc(NC(=O)C4(C(=O)Nc5ccc(F)cc5)CC4)cc3)c2cc1OC`, -3.85.
Under `C#CCN[C@@H]1CCc2ccccc21` [Rasagiline mesylate] stands 3.19; under `Cc1cc2c(s1)Nc1ccccc1N=C2N1CCN(C)CC1` [Olanzapine], 2.27.
Under `COc1cc(N)c(Cl)cc1C(=O)NC1CCN(CCCOc2ccc(F)cc2)CC1OC` (configuration not stated) [Cisapride] stands -1.14; under `CCCc1nn(C)c2c(=O)[nH]c(-c3cc(S(=O)(=O)N4CCN(C)CC4)ccc3OCC)nc12` [Sildenafil citrate], -1.15; under `CN(C)C(=N)NC(=N)N` [Metformin hydrochloride], -2.04.
For the compound `CCc1nc(N)nc(N)c1-c1ccc(Cl)cc1` [Pyrimethamine], the startle was 1.66.
The same measure for `CC(=O)Oc1cc2c(s1)CCN(C(C(=O)C1CC1)c1ccccc1F)C2` (configuration not stated) [Prasugrel]: -11.4.
The same measure for `NC(=O)OCC(COC(N)=O)c1ccccc1` [Felbamate]: 1.44; for `COCCc1ccc(OCC(O)CNC(C)C)cc1` (configuration not stated) [Metoprolol tartrate]: 4.47.
Under `CNCc1ccc(-c2[nH]c3cc(F)cc4c3c2CCNC4=O)cc1` [Rucaparib camsylate] stands -4.48; under `OCc1cc(C(O)CNCCCCCCOCCCCc2ccccc2)ccc1O` (configuration not stated) [Salmeterol xinafoate], -4.63; under `N#Cc1ccc2[nH]cc(CCCCN3CCN(c4ccc5oc(C(N)=O)cc5c4)CC3)c2c1` [Vilazodone hydrochloride], -7.54.
Consider `C[C@H]1O[C@H](O[C@H]2[C@H](O)[C@@H](O)[C@@H](O[C@H]3[C@H](O)[C@@H](O)C(O)O[C@@H]3CO)O[C@@H]2CO)[C@H](O)[C@@H](O)[C@@H]1N[C@H]1C=C(CO)[C@@H](O)[C@H](O)[C@H]1O` (some centres not stated) [Acarbose], for which the startle is -7.07.
Regarding `C[C@@H]1C[C@H]2[C@@H]3CCC4=CC(=O)C=C[C@]4(C)[C@@]3(F)[C@@H](O)C[C@]2(C)[C@@]1(O)C(=O)CO` [Dexamethasone], the startle was -0.0968.
Under `O=c1n(CCCN2CCN(c3cccc(Cl)c3)CC2)nc2ccccn12` [Trazodone hydrochloride] stands 3.18; under `CCCC1O[C@@H]2C[C@H]3[C@@H]4CCC5=CC(=O)C=C[C@]5(C)[C@H]4[C@@H](O)C[C@]3(C)[C@]2(C(=O)CO)O1` (some centres not stated) [Budesonide], -5.13; under `N#C[C@@H]1C[C@@H]2C[C@@H]2N1C(=O)[C@@H](N)C12CC3CC(CC(O)(C3)C1)C2` [Saxagliptin hydrochloride], 4.83.

The values are drawn from the supplement of paper PMC9950053.
